What all share (assay): HT-SELEX; high values mean tight binding
Common to all, as to conditions: protein: recombinant; vector His6-GST; dsDNA, one strand shown

In one assay the target is T1, SALL4 ZFC4 WT (HT-SELEX) (Mus musculus, UniProt Q8BX22 870-940).
T1 sequence: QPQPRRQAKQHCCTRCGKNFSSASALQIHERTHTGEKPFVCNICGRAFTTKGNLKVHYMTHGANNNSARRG
The method, boiled down: (§1)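 DNA from a random library (1.5 µg in the first cycle, 200 ng afterwards) was incubated with purified recombinant mouse SALL4 zinc finger cluster 4, residues 870–940 (1 µg), for 10 min at room temperature in 100 µl buffer: 10 mM Tris–HCl pH 7.5, 50 mM NaCl, poly(dI-dC), DTT. Bound complexes were pulled down on Ni2+ beads, washed and PCR-amplified, and the selection was repeated for up to 6 cycles in triplicate. MiSeq reads were scanned for 6-mers, and binding signal is each canonical k-mer's read fraction as fold change over the initial random library.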

Assay [1] deals with T2, SALL4 ZFC4 R900W (HT-SELEX) (Mus musculus, UniProt Q8BX22 870-940, R900W).
T2 sequence: T1 sequence with R31W
The method, boiled down:
as §1

Assay [2] concerns the target T3, SALL4 ZFC4 G921D (HT-SELEX) (Mus musculus, UniProt Q8BX22 870-940, G921D).
T3 sequence: T1 sequence with G52D
The essentials: as §1

Changes are numbered by the printed parent chain.

TCAGAA: the binding signal with SALL4 ZFC4 WT (HT-SELEX) was found to be 1.27 ± 0.0471 fold-change vs cycle 0; in assay [1], 1.37 ± 0.0562 fold-change vs cycle 0; in assay [2], 1.28 ± 0.0614 fold-change vs cycle 0.

With ATAGTC, the binding signal with SALL4 ZFC4 WT (HT-SELEX) came to 1.25 ± 0.0415 fold-change vs cycle 0; in assay [1], 1.31 ± 0.0594 fold-change vs cycle 0; in assay [2], 1.33 ± 0.0589 fold-change vs cycle 0.

With TAACCA, the binding signal in the assay with SALL4 ZFC4 WT (HT-SELEX) is 1.42 ± 0.042 fold-change vs cycle 0; in assay [1], 1.47 ± 0.047 fold-change vs cycle 0; in assay [2], 1.37 ± 0.0838 fold-change vs cycle 0.

For TTCGAA, the binding signal is 1.05 ± 0.0775 fold-change vs cycle 0 in the assay with SALL4 ZFC4 WT (HT-SELEX), 1.14 ± 0.0752 fold-change vs cycle 0 in assay [1] and 1.15 ± 0.0514 fold-change vs cycle 0 in assay [2].

Regarding ATTAAT, the binding signal in the assay with SALL4 ZFC4 WT (HT-SELEX) worked out at 6.27 ± 0.662 fold-change vs cycle 0; in assay [1], 2.77 ± 0.256 fold-change vs cycle 0; in assay [2], 2.34 ± 0.327 fold-change vs cycle 0.

Regarding AGAATG, the binding signal with SALL4 ZFC4 WT (HT-SELEX) was 1.34 ± 0.0249 fold-change vs cycle 0; in assay [1] it was 1.52 ± 0.0481 fold-change vs cycle 0; in assay [2], 1.35 ± 0.0697 fold-change vs cycle 0.

CAACGG: the binding signal amounted to 0.353 ± 0.0289 fold-change vs cycle 0 with SALL4 ZFC4 WT (HT-SELEX), 0.419 ± 0.0235 fold-change vs cycle 0 in assay [1] and 0.526 ± 0.0596 fold-change vs cycle 0 in assay [2].

As for CCCTGA, the binding signal with SALL4 ZFC4 WT (HT-SELEX) was 0.494 ± 0.0131 fold-change vs cycle 0; in assay [1], 0.574 ± 0.0156 fold-change vs cycle 0; in assay [2] it was 0.665 ± 0.0261 fold-change vs cycle 0.

In the case of ATATAG, the binding signal came out at 2.33 ± 0.245 fold-change vs cycle 0 in the assay with SALL4 ZFC4 WT (HT-SELEX), 1.9 ± 0.143 fold-change vs cycle 0 in assay [1] and 1.74 ± 0.201 fold-change vs cycle 0 in assay [2].

On to ACGGTC, for which the results for the binding signal (with SALL4 ZFC4 WT (HT-SELEX); in assay [1]; in assay [2]) were 0.362 ± 0.0473 fold-change vs cycle 0, 0.432 ± 0.0371 fold-change vs cycle 0 and 0.553 ± 0.067 fold-change vs cycle 0, respectively.

For the sequence ACCTCA, the binding signal with SALL4 ZFC4 WT (HT-SELEX) was 0.854 ± 0.0441 fold-change vs cycle 0; in assay [1] it was 0.976 ± 0.0441 fold-change vs cycle 0; in assay [2] it was 1.04 ± 0.0599 fold-change vs cycle 0.

As for AAAGTC, the values for the binding signal (with SALL4 ZFC4 WT (HT-SELEX); in assay [1]; in assay [2]) were 1.1 ± 0.0483 fold-change vs cycle 0, 1.25 ± 0.0636 fold-change vs cycle 0 and 1.24 ± 0.0652 fold-change vs cycle 0, respectively.

Regarding AATGCA, the binding signal was 1.12 ± 0.0474 fold-change vs cycle 0 with SALL4 ZFC4 WT (HT-SELEX), 1.11 ± 0.069 fold-change vs cycle 0 in assay [1] and 1.15 ± 0.0324 fold-change vs cycle 0 in assay [2].

As to TTACAA, the binding signal with SALL4 ZFC4 WT (HT-SELEX) was 2.01 ± 0.0785 fold-change vs cycle 0; in assay [1], 2.03 ± 0.0849 fold-change vs cycle 0; in assay [2] it was 1.81 ± 0.143 fold-change vs cycle 0.

TCGGAA: the figures for the binding signal (with SALL4 ZFC4 WT (HT-SELEX); in assay [1]; in assay [2]) were 0.681 ± 0.041 fold-change vs cycle 0, 0.761 ± 0.0268 fold-change vs cycle 0 and 0.862 ± 0.0635 fold-change vs cycle 0, respectively.

As for TCACAA, the binding signal came to 1.2 ± 0.0727 fold-change vs cycle 0 with SALL4 ZFC4 WT (HT-SELEX), 1.32 ± 0.0623 fold-change vs cycle 0 in assay [1] and 1.29 ± 0.11 fold-change vs cycle 0 in assay [2].

For TCTGAA, the binding signal with SALL4 ZFC4 WT (HT-SELEX) was 1.3 ± 0.0929 fold-change vs cycle 0; in assay [1], 1.43 ± 0.078 fold-change vs cycle 0; in assay [2], 1.37 ± 0.111 fold-change vs cycle 0.

On to ATGTGA, for which the binding signal came to 1.31 ± 0.0395 fold-change vs cycle 0 in the assay with SALL4 ZFC4 WT (HT-SELEX), 1.44 ± 0.0647 fold-change vs cycle 0 in assay [1] and 1.39 ± 0.0509 fold-change vs cycle 0 in assay [2].

With CTAACA, the binding signal in the assay with SALL4 ZFC4 WT (HT-SELEX) came to 1.32 ± 0.0481 fold-change vs cycle 0; in assay [1], 1.48 ± 0.0428 fold-change vs cycle 0; in assay [2], 1.41 ± 0.0893 fold-change vs cycle 0.

For CCCAAC, the figures for the binding signal (with SALL4 ZFC4 WT (HT-SELEX); in assay [1]; in assay [2]) were 0.395 ± 0.0223 fold-change vs cycle 0, 0.437 ± 0.0176 fold-change vs cycle 0 and 0.544 ± 0.0399 fold-change vs cycle 0, respectively.

TATTCA: the binding signal with SALL4 ZFC4 WT (HT-SELEX) was 2.4 ± 0.138 fold-change vs cycle 0; in assay [1], 2.03 ± 0.0979 fold-change vs cycle 0; in assay [2] it was 1.83 ± 0.191 fold-change vs cycle 0.

On to CTTTAC, for which the binding signal with SALL4 ZFC4 WT (HT-SELEX) was found to be 1.34 ± 0.0196 fold-change vs cycle 0; in assay [1], 1.5 ± 0.0474 fold-change vs cycle 0; in assay [2] it was 1.36 ± 0.0809 fold-change vs cycle 0.

With GGAGAC, the binding signal with SALL4 ZFC4 WT (HT-SELEX) is 0.471 ± 0.0075 fold-change vs cycle 0; in assay [1], 0.574 ± 0.0262 fold-change vs cycle 0; in assay [2] it was 0.671 ± 0.0455 fold-change vs cycle 0.

As for GCGAAA, the results for the binding signal (with SALL4 ZFC4 WT (HT-SELEX); in assay [1]; in assay [2]) were 0.363 ± 0.0241 fold-change vs cycle 0, 0.395 ± 0.00888 fold-change vs cycle 0 and 0.534 ± 0.0715 fold-change vs cycle 0, respectively.

As for GAATCC, the binding signal came out at 0.85 ± 0.00926 fold-change vs cycle 0 with SALL4 ZFC4 WT (HT-SELEX), 0.935 ± 0.0194 fold-change vs cycle 0 in assay [1] and 0.989 ± 0.0139 fold-change vs cycle 0 in assay [2].

For ACGTTC, the binding signal with SALL4 ZFC4 WT (HT-SELEX) was found to be 0.7 ± 0.0339 fold-change vs cycle 0; in assay [1], 0.844 ± 0.024 fold-change vs cycle 0; in assay [2], 0.8714 ± 0.00795 fold-change vs cycle 0.

As to GAAGGA, the binding signal with SALL4 ZFC4 WT (HT-SELEX) is 0.959 ± 0.0373 fold-change vs cycle 0; in assay [1], 1.11 ± 0.0789 fold-change vs cycle 0; in assay [2] it was 1.08 ± 0.0796 fold-change vs cycle 0.

For GACACA, the binding signal with SALL4 ZFC4 WT (HT-SELEX) is 0.629 ± 0.04 fold-change vs cycle 0; in assay [1] it was 0.754 ± 0.0153 fold-change vs cycle 0; in assay [2] it was 0.837 ± 0.0392 fold-change vs cycle 0.

For the sequence AGTTTA, the binding signal with SALL4 ZFC4 WT (HT-SELEX) was found to be 1.89 ± 0.117 fold-change vs cycle 0; in assay [1] it was 1.94 ± 0.143 fold-change vs cycle 0; in assay [2], 1.72 ± 0.194 fold-change vs cycle 0.

Take ACTTGA: the values for the binding signal (with SALL4 ZFC4 WT (HT-SELEX); in assay [1]; in assay [2]) were 1.33 ± 0.0337 fold-change vs cycle 0, 1.5 ± 0.0479 fold-change vs cycle 0 and 1.41 ± 0.0888 fold-change vs cycle 0, respectively.

(Values after paper PMC9838217, “Structure of SALL4 zinc finger domain reveals link between AT-rich DNA binding and Okihiro syndrome”.)
